# Test results reported in publication PMC7819943, “Rice protein-binding microarrays: a tool to detect cis-acting elements near promoter regions in rice”.
# Whole data set: some 68,000 sequences, median “fluorescence intensity (a.u.)” near 9,100, cut for the highest 2% near 16,000. Many of the other results were omitted from the sample, so the highest values are more common in it than they were.
# Biological target: OsWRKY34 (Oryza sativa, UniProt Q0JBA9 1-250)
# Assay: protein-binding microarray (RPBM); PBS, 2% BSA, 51.3 ng/ul salmon testes DNA, 50 uM zinc acetate, 200 nM TF, 25 C, 1 h; high values mean tight binding
# Details: protein: recombinant; tags: N-terminal polyhistidine and DsRed monomer fusion (pET32a); label: CyDye5-dUTP incorporated in the synthesized complementary strand; 3' TTTTT single-stranded linker to array surface; dsDNA, one strand shown
# In short: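 Per-feature fluorescence intensity (arbitrary units), read on an Axon 4000B scanner, is the binding signal. Transcription factors carrying an N-terminal polyhistidine tag and DsRed fusion were expressed in E. coli BL21-CodonPlus and purified on Ni–NTA. A custom Agilent array, made double-stranded by primer extension with Cy5-dUTP and blocked with 2% BSA, was incubated with 200 nM protein in PBS, 2% BSA, salmon testes DNA and 50 µM zinc acetate at 25 °C for 1 h and then washed.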
# Sequence of OsWRKY34 (Q0JBA9 entry or part of it): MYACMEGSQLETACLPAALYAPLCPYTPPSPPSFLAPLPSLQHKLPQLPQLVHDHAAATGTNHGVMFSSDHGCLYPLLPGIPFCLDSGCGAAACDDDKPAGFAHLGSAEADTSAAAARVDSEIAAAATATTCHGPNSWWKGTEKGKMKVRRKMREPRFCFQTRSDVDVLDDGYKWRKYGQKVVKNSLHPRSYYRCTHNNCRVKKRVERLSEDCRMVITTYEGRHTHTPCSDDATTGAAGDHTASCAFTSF
row,Sequence,binding signal
1,GTTGTTCTTGGCGGCTAGGTCGTGGGGTTTTCTTGTTTCGCGGAGTCACCTAGTGCAG,22800 fluorescence intensity (a.u.)
2,TACTCCCTCCGTTTTTTAATAGATGACGCCGTTGACTTTTCGGAGTCACCTAGTGCAG,16100 fluorescence intensity (a.u.)
3,CTACTTTACCAGCTCATCTATCACATCTTAACTGTATTTTCGGAGTCACCTAGTGCAG,10300 fluorescence intensity (a.u.)
4,GCGGGCGGCAGCGCGGTGGGGCGGTGGCGGTGGTGGCGGCCGGAGTCACCTAGTGCAG,9980 fluorescence intensity (a.u.)
5,TGCTGGTGGTGGTGGTGGGGATCGAGCCGCTCGCTTCGACCGGAGTCACCTAGTGCAG,11700 fluorescence intensity (a.u.)
6,GAGAGTAAGGATCAGGAGGAGGTGGAGGAGGAGGAGGATGCGGAGTCACCTAGTGCAG,8300 fluorescence intensity (a.u.)
7,TGTGGGACAGGATGGTCACTAATTTCCGGTTTTGGTTTTACGGAGTCACCTAGTGCAG,8480 fluorescence intensity (a.u.)
8,TGTTTGCACCTTATTACGGTTCTGCGCGCTCTCTCTCTCGCGGAGTCACCTAGTGCAG,8560 fluorescence intensity (a.u.)
9,ACACCGTTGACTTTTTAGCACATGTTGGACTGTTCGTCTTCGGAGTCACCTAGTGCAG,39800 fluorescence intensity (a.u.)
10,GCTCCTCGTCGCCACCGATCCCCGCCGCCGGCTTGCCTCACGGAGTCACCTAGTGCAG,9340 fluorescence intensity (a.u.)
11,CAAATTCTAGACTTTTTGGTGGGTTGCGTGCGAGGGGTGGCGGAGTCACCTAGTGCAG,10500 fluorescence intensity (a.u.)
12,CCATGTATCACACTCCGTTCATATATTCCTGGGCTGTATTCGGAGTCACCTAGTGCAG,8450 fluorescence intensity (a.u.)
13,TCCCCACCTGTCAGTACTTATGTTTTGACTTTTTGACCCACGGAGTCACCTAGTGCAG,14300 fluorescence intensity (a.u.)
14,GCTGACTTCATCTTCATTTTAATATATCTCAAACACCACGCGGAGTCACCTAGTGCAG,10200 fluorescence intensity (a.u.)
15,GTTTGACTATTTTATGCCTTGTAGCTTGAGCTACAGTTCACGGAGTCACCTAGTGCAG,10100 fluorescence intensity (a.u.)
16,TGTCGGTGTCGGTGGGCGGGGATTCGCGGTAGTGGTGGAACGGAGTCACCTAGTGCAG,19700 fluorescence intensity (a.u.)
17,GAGGCCGGGGTCGGGGCGAGCGAGGCGAGAGGGGAGGAGGCGGAGTCACCTAGTGCAG,8910 fluorescence intensity (a.u.)
18,GACTTTTTATCCAACGTTTGACCATTCGTCTTATTCAAAACGGAGTCACCTAGTGCAG,10300 fluorescence intensity (a.u.)
19,TGGCTCTCTCGCTCCTATGTGGCTATGTCTGTCTACCTAACGGAGTCACCTAGTGCAG,10800 fluorescence intensity (a.u.)
20,GTGGGGCTCGGGTTCCGGCCGGTGTAGGGGAGGGGAGATGCGGAGTCACCTAGTGCAG,15700 fluorescence intensity (a.u.)
21,TTAACCACAGTGCCGTTCTCTAGCCACCATCTCAGCAGCACGGAGTCACCTAGTGCAG,8220 fluorescence intensity (a.u.)

row,Sequence,binding signal
1,TCGCTAGTAGCTGTTGCTGCCTCTCCACCGCGTCCCTCTCCGGAGTCACCTAGTGCAG,11000 fluorescence intensity (a.u.)
2,TCCCGTACGCCTCTACTACCTCTTTTACCTGCGTGCCTTCCGGAGTCACCTAGTGCAG,11100 fluorescence intensity (a.u.)
3,GGATCTCGTTTGTCTGGTTTTCGTAAGTTGAGGGACGGGTCGGAGTCACCTAGTGCAG,8380 fluorescence intensity (a.u.)
4,CGGGTGGGGATGGGCTGGATCTGGATTGATTGGGAGTGTTCGGAGTCACCTAGTGCAG,15200 fluorescence intensity (a.u.)
5,CTCAGCTTCCGTTATTACCTCTGCGCACAAGTTACCGGGCCGGAGTCACCTAGTGCAG,8720 fluorescence intensity (a.u.)
6,GAGATGGGGAGGGAGGCCGGCCGGGAGAGGGAGAGAGAGGCGGAGTCACCTAGTGCAG,8890 fluorescence intensity (a.u.)
7,AACGGTCAAACATGTGCTAAAAAGTCAACGGTGTCAAATACGGAGTCACCTAGTGCAG,18600 fluorescence intensity (a.u.)
8,TTGGATTGGTTTCTTTCTGCTCTGTTGCAGCTCCGTTGTCCGGAGTCACCTAGTGCAG,9560 fluorescence intensity (a.u.)
9,ATTACCACTGATGCTGCTTGGTTCGCAATACTTGCTTCTTCGGAGTCACCTAGTGCAG,9730 fluorescence intensity (a.u.)
10,TTTACAGTTGATTTTGACGGGTTTGTTGGCGAGGATTTTTCGGAGTCACCTAGTGCAG,9360 fluorescence intensity (a.u.)
11,TGCCAAAGCTCTATCCATTTTGCCTCTACTCAATCGTCCACGGAGTCACCTAGTGCAG,10200 fluorescence intensity (a.u.)
12,GCCCTTAACGCGATCATGTAACAATGTATCTAAGCCTATACGGAGTCACCTAGTGCAG,8200 fluorescence intensity (a.u.)
13,GTCGTCCAATGGCATGCCTCGCCCTGATTTTTATCGGGCCCGGAGTCACCTAGTGCAG,12700 fluorescence intensity (a.u.)
14,CTACCAACCTGTTCATCATGGCCCGACTCCATTCATGTCACGGAGTCACCTAGTGCAG,10300 fluorescence intensity (a.u.)
15,CAGCTCGAGCTGTTTGCTTGTGGGGTTCTTGTTTTTCTTTCGGAGTCACCTAGTGCAG,8020 fluorescence intensity (a.u.)
16,CAGCGACGGTGGGGAGGTGGGCGTGGGCGGTTGCCGGCGGCGGAGTCACCTAGTGCAG,11200 fluorescence intensity (a.u.)
17,CCGTCGTGCTGCGCCCTTCAATTTGTTGGTCTCGCTCGCCCGGAGTCACCTAGTGCAG,8490 fluorescence intensity (a.u.)
18,GCTTTATCGTGCAAACACCTAAGCTGATAAAGGCAAAGGTCGGAGTCACCTAGTGCAG,23200 fluorescence intensity (a.u.)
19,AGGTACGCACGCGCGGTGGAGGAGGAGGAGGAGGAGGAGGCGGAGTCACCTAGTGCAG,10900 fluorescence intensity (a.u.)
20,TACCGTCGTGCTCCATCAATTCCATCTCCACGTGTTATTGCGGAGTCACCTAGTGCAG,10900 fluorescence intensity (a.u.)
21,TCAGGCTCTCACTCGCGCTGCATGCCACACTGCTTCTTCTCGGAGTCACCTAGTGCAG,16400 fluorescence intensity (a.u.)

row,Sequence,binding signal
1,TCATGGATTATCTCTTTAATGTATAACGCCGTTGACTTTTCGGAGTCACCTAGTGCAG,14300 fluorescence intensity (a.u.)
2,TACTACTCTCGTGTGGCAAAATTTTGTCTTAGTTCTTGAACGGAGTCACCTAGTGCAG,8100 fluorescence intensity (a.u.)
3,GATGAGTGGTGATTGGTGAAGATATCTGGTGGTTTTGGGACGGAGTCACCTAGTGCAG,8630 fluorescence intensity (a.u.)
4,ACGGGGACAGGGAGAGGAGCGGGGATTTTGTGGCGGGAGACGGAGTCACCTAGTGCAG,9460 fluorescence intensity (a.u.)
5,GCTTCCTCGGCCTCGGGCCGCGTCTCCATGGTCGACTTGACGGAGTCACCTAGTGCAG,11200 fluorescence intensity (a.u.)
6,CCGTCGTCGTCTTCGTCTTCCTCAGTTTATCTCCATTTCTCGGAGTCACCTAGTGCAG,13800 fluorescence intensity (a.u.)
7,ACAACTCACTCTCTTCATTTTCCATTCTCGTGCTTTTCAACGGAGTCACCTAGTGCAG,16600 fluorescence intensity (a.u.)
8,TTGACATAAATTTTCAACCAACCCGTTGTTTTTGTTTTACCGGAGTCACCTAGTGCAG,9250 fluorescence intensity (a.u.)
9,GGTGGGTAGTTTTCTGCGTTTTCTTTTGTATTTTTGGTTGCGGAGTCACCTAGTGCAG,11500 fluorescence intensity (a.u.)
10,CTCTCTCTGCCATATCCTGTGCTTTTCTTGTATTCCATCCCGGAGTCACCTAGTGCAG,11400 fluorescence intensity (a.u.)
11,GGGGAAGGAGAAGAGGAAGGAGAGGGGAGGAGGAGGAGGGCGGAGTCACCTAGTGCAG,8870 fluorescence intensity (a.u.)
12,ATCGTCCTCTGCACCTGCACACATCATCACTGGGACAACCCGGAGTCACCTAGTGCAG,8140 fluorescence intensity (a.u.)
13,ACTTCCAAGTCTTCGACCGCGACACTCCTTACCCGCACGCCGGAGTCACCTAGTGCAG,8570 fluorescence intensity (a.u.)
14,CTAATTGTTTTTTTAAATAGTGTTTTGTTTTATTGAAAACCGGAGTCACCTAGTGCAG,9040 fluorescence intensity (a.u.)
15,GGGGTGAACATTTCTTTCTTTCTGGTATTGTGGTTGAGGGCGGAGTCACCTAGTGCAG,19300 fluorescence intensity (a.u.)
16,TCCCAACCCACCGTTCCATTCTCTCGAGCTCACCCCGTCACGGAGTCACCTAGTGCAG,10500 fluorescence intensity (a.u.)
17,GCTGTTTCCTGGAGGTTCCATCCATGCTATCCTGTGCTCGCGGAGTCACCTAGTGCAG,8470 fluorescence intensity (a.u.)
18,TCGTCATCATCCTCGCCGCCATCGCCATCGCCATTGCCTACGGAGTCACCTAGTGCAG,9180 fluorescence intensity (a.u.)
19,GCCACTCCTGACGTCAGCGTTGACTCGGTCAAACCCATCGCGGAGTCACCTAGTGCAG,19300 fluorescence intensity (a.u.)
20,AGGGAGGGAGGGAGGAGGAAGGAGGACTGACATGTGGGCCCGGAGTCACCTAGTGCAG,9250 fluorescence intensity (a.u.)
21,ATTTGTCTCTTTCGCGTCGTCTCTAACCTAACGTCCCAGACGGAGTCACCTAGTGCAG,13100 fluorescence intensity (a.u.)

row,Sequence,binding signal
1,TCTATCTGCCTGACTATCTCTATCTCGATCTCGTCCAGGACGGAGTCACCTAGTGCAG,9860 fluorescence intensity (a.u.)
2,GTATAACGCCGTTGACTTTTTAACCAATGTTTGACCATTCCGGAGTCACCTAGTGCAG,40400 fluorescence intensity (a.u.)
3,GTCAAACATGTGCTAAAAAGTCAACAGTGTCAAACATTTCCGGAGTCACCTAGTGCAG,9540 fluorescence intensity (a.u.)
4,CAAATTTGGTATTTCTCTCTGCTCACTCCATCCCTCAACTCGGAGTCACCTAGTGCAG,8830 fluorescence intensity (a.u.)
5,GTCCTGCTACGCATACTCTCCCCTCTGACTCTTTGCGCCACGGAGTCACCTAGTGCAG,8250 fluorescence intensity (a.u.)
6,GGCGGCGGTGATTCGGGGATGCGGCGCGGCGGGGAGGAGGCGGAGTCACCTAGTGCAG,10100 fluorescence intensity (a.u.)
7,ATCCATCCGAGCTCTCTCTCTCTCTCTGTCTTCTCTCTACCGGAGTCACCTAGTGCAG,10700 fluorescence intensity (a.u.)
8,ATACACACTTCAGTCACTCGGTAGGCCACTCCGTACGGCACGGAGTCACCTAGTGCAG,8510 fluorescence intensity (a.u.)
9,TGGGGTTGAGGGAGGGTGCCGCGGGTGGCTGGCGGAGGACCGGAGTCACCTAGTGCAG,10600 fluorescence intensity (a.u.)
10,GCCACCTTTTGTTCCGCAACCGCAATGATTTCTTCTTCTTCGGAGTCACCTAGTGCAG,14800 fluorescence intensity (a.u.)
11,TCCCTAAATGTTTGACACCGTTGACCTTTTTAAAACATTTCGGAGTCACCTAGTGCAG,17800 fluorescence intensity (a.u.)
12,TTGCTAAAAAGTCAACGGTGTCAAATATTTCGAAACGGAGCGGAGTCACCTAGTGCAG,12300 fluorescence intensity (a.u.)
13,AGCCACCTTGTCGTTTTCCGCTCCTCACCTGCTCAACTTCCGGAGTCACCTAGTGCAG,9800 fluorescence intensity (a.u.)
14,GGGATGGATGGAGGCGGCGGTGCTGAGGTGGTGGGACTGTCGGAGTCACCTAGTGCAG,8460 fluorescence intensity (a.u.)
15,TGGCGTGGTCTCGTCTCTTCGTCTTCGGGTGTGCTCACCGCGGAGTCACCTAGTGCAG,9650 fluorescence intensity (a.u.)
16,TGGGGTTGGTTTGGTTTGGAGTACATCGAGATTCGAGAGACGGAGTCACCTAGTGCAG,19900 fluorescence intensity (a.u.)
17,TTGGGTTGGGTTGGGTGGTCCATTCTGTACGGTGCGCCGGCGGAGTCACCTAGTGCAG,19600 fluorescence intensity (a.u.)
18,CATGCGGGGCGCGGGCGGCGGTGCAGGGCGGGGTGCGGCCCGGAGTCACCTAGTGCAG,8730 fluorescence intensity (a.u.)
19,ATGTTGATATTGTGGTTGGTTGTGGGCATGTTACATTTTCCGGAGTCACCTAGTGCAG,11500 fluorescence intensity (a.u.)
20,CGAGAAGGGGATGGGGAGGAGGAGAGGGAGCGGGAGAGGGCGGAGTCACCTAGTGCAG,10100 fluorescence intensity (a.u.)
21,CTCCGCCGCCACGCTCGCCCGCTGTTTGCTCCGTCCGCAGCGGAGTCACCTAGTGCAG,8350 fluorescence intensity (a.u.)
